Compound activity deposited in PubChem BioAssay by Broad Institute.
In the library only some 3.1% were active in any assay of this set; here they are far more common.
GSIS activator: GLuc luminescence reporter in INS-1E cells, primary screen for activators of glucose-dependent secretion of insulin. INS-1E GLuc reporter insulin secretion, 2-3 h. activation, % at 16.6 µM. 0.61% of 370,000 active. AID 743287, 2014;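 active = lowest replicate activation of at least 40%, so every replicate reaches that level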;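 note: 0% = median of neutral control wells and 100% = median of IBMX positive control wells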
MLL AF4-AF9 inh: inhibitors of AF4 peptide binding to AF9, primary screen, biochemical, AlphaScreen, biotin-AF4 peptide, FLAG-AF9, single point | inhibition, % at 10 µM | 0.47% of 350,000 active | Protein AF-9 (Homo sapiens), P42568;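 active = every replicate reaching a set inhibition limit, whatever the replicate mean, cut at about 25% in these data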;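 note: 0% = plate neutral control median and 100% = total signal loss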
RAD52 inh: RAD52 DNA annealing inhibitors, primary screen, biochemical, FRET, single point, set 2; DNA repair protein RAD52 homolog (Homo sapiens), P43351; recombinant RAD52 DNA annealing, FRET fluorescence; inhibition, % at 18.7 µM; 0.46% of 360,000 active; AID 651710, 2012;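 active = every replicate showing at least 50% inhibition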
Target sequence (P43351 whole entry, looked up): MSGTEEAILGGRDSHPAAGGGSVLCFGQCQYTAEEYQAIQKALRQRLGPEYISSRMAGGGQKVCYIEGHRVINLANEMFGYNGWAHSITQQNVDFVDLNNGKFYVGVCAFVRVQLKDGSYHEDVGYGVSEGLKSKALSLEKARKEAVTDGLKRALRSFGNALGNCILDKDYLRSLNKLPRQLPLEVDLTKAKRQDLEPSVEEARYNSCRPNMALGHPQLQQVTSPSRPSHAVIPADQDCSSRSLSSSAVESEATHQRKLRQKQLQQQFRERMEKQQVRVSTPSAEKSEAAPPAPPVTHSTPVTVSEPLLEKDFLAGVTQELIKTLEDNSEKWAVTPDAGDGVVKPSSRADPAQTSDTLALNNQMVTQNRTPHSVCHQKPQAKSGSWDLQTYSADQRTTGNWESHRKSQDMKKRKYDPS
DENV2 CPE: inhibitors of DENV2 cytopathic effect, primary screen, cell-based, plate reader, single concentration; AID 651640, 2012; CPE inhibition, % at 9.99 µM; DENV2-infected cells, cytopathic effect rescue; 1.7% of 350,000 active; in the data active = CPE inhibition above about 20%, passing the limit was not always enough; tested in BHK-21 cells;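 note: 0% = median of neutral control wells and 100% = median of positive control wells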
RAD54 inh: inhibitors of human RAD54 branch migration, primary screen, biochemical, fluorescence, single point. inhibition, % at 10.4 µM. AID 602329, 2012. DNA repair and recombination protein RAD54-like (Homo sapiens), Q92698. RAD54 Holliday junction branch migration, FAM/BHQ fluorescence. 0.14% of 360,000 active;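 active = mean normalized replicate activity at least 40 and at least half of replicates scoring 40 or more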;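 note: 0% = median of neutral control wells and 100% = median of positive control wells; inhibitors cause a drop in the FAM fluorescence signal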
dFosB act-1: activators of delta FosB homodimer, primary screen, biochemical, fluorescence polarization, TAMRA-CDK5 oligo, single point. purified delta FosB; percent of positive-control signal above neutral wells. 0.99% of 340,000 active. activation, % at 25 µM. Protein FosB (Mus musculus), P13346;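 active = mean activation above about 17%, with every replicate also reaching it, limit read from the data, passing the limit was not always enough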
dFosB act-2: activators of mouse delta FosB DNA binding, confirmation, biochemical, fluorescence polarization, TAMRA-CDK5 oligo, cherry-picked samples; shares compounds with dFosB act-1; purified delta FosB; normalised: neutral wells 0, positive control 100; activation, % at 24.9 µM; 2,400 tested, under 10 active;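 active = highest replicate activation at or above 34% and every replicate reaching that threshold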;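 note: higher polarization means more probe DNA bound by delta FosB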
* marks the source's active call; other numbers are inactive results; i = inactive; x = no result shown.

SMILES	GSIS activator	MLL AF4-AF9 inh	RAD52 inh	DENV2 CPE	RAD54 inh	dFosB act-1	dFosB act-2
CCCC#Cc1cnc2c(c1)C(=O)N([C@H](C)CO)C[C@@H](C)[C@@H](CN(C)Cc1ccc(C(=O)O)cc1)O2	-3.0	-2.8	4.1	4.8	3.6	x	x
CO[C@H]1CN(C)C(=O)c2cc(NC(=O)C3CCC3)ccc2OC[C@H](C)N(Cc2ccncc2)C[C@H]1C	7.3	-4.6	8.8	-9.0	-2.2	x	x
Cc1cccc(C)c1NC(=O)CNC(=O)c1cccc(S(=O)(=O)NCc2cccs2)c1	-8.5	-3.4	-12.0	-5.5	0.9	23.8*	-2.1
N#C/C(=C\c1ccc[nH]1)C(=O)Nc1ccccc1Cl	7.8	-3.3	-44.6	-3.3	-23.7	65.7*	2.8
Cc1ccc2nc(SCC(=O)N3c4ccccc4CC3C)c(C)cc2c1 (stereo not drawn)	x	x	x	x	-1.4	-9.7	x
Cc1cc(N/N=C/c2ccccc2Cl)nc(NCc2ccccc2)n1	-11.3	x	x	x	x	50.8*	4.3
O=c1nc(Nc2ccc(OCc3ccccc3)cc2)sc2ncccc12	-5.4	-25.4	-17.8	1.0	10.7	19.5*	-0.9
COc1ccc(-c2nnc(-c3cc(OC)c(OC)c(OC)c3)o2)cc1OC	x	x	x	x	12.0	-36.4	x
O=C(c1cccc(F)c1)N1CC2(C1)[C@@H](c1ccccc1)[C@H](CO)N2C(=O)C1CCCC1	-10.3	x	x	x	x	x	x
COc1ccc2c3c(n(C)c2c1)[C@H](CO)N(C(C)=O)CC31CN(C(=O)c2ccccc2)C1	17.3	x	x	9.6	x	x	x
Cc1c(O)ccc2c(CN3CCN(C/C=C/c4ccccc4)CC3)cc(=O)oc12	-22.4	2.4	-13.2	14.9	x	18.2*	7.3
C/C(=N\Nc1cc(C)nc(NCc2ccccc2)n1)c1ccc([N+](=O)[O-])cc1	-2.3	x	-6.4	1.7	-4.4	29.7*	0.5
COc1ccc(NC(=O)N(C)C[C@H]2Oc3ccc(NC(=O)Nc4cccc5ccccc45)cc3C(=O)N([C@H](C)CO)C[C@H]2C)cc1	-1.3	0.4	3.2	-6.6	3.3	x	x
C=CCn1c(SCc2nc3ccccc3c(=O)[nH]2)nc2scc(C3CC3)c2c1=O	10.6	-6.1	-85.7	0.2	x	32.8*	3.0
Cc1ccc(NC(=O)c2sc3ncn(CC(=O)N4CCN(c5ccccn5)CC4)c(=O)c3c2C)cc1Cl	-4.5	1.2	-24.1	0.4	1.5	35.1*	1.2
Cc1ccc2nc(-c3cccnc3SCC(=O)N3c4ccccc4CC3C)[nH]c2c1 (stereo not drawn)	2.3	2.0	-18.4	0.1	x	29.0*	2.3
O=C(c1ccccn1)N1C[C@@H]2[C@H](c3ccccc31)[C@H](CO)N2C(=O)C1CC1	3.2	-0.3	-17.6	17.9	-3.2	x	x
O=C(C[C@@H]1CC[C@H](NC(=O)Nc2ccc(C(F)(F)F)cc2)[C@@H](CO)O1)NCc1cc(F)cc(F)c1	18.2	0.0	0.6	10.1	-12.9	x	x
O=C(CSc1nnc(NC(=O)c2ccco2)s1)NC1CCCCC1	x	x	x	x	-10.0	21.8*	6.8
Cc1nn(Cc2ccc(Cl)cc2)c(C)c1NC(=O)Cn1nc([N+](=O)[O-])c(Cl)c1C	x	x	x	x	-3.5	20.2*	8.5
O=C1Cc2c([nH]c3ccc([N+](=O)[O-])cc23)-c2ccccc2N1	20.0	0.3	-0.6	-3.3	x	30.6*	2.8
OC[C@H]1[C@@H](c2ccccc2)C2(CN(Cc3nccs3)C2)N1CC1CCOCC1	-0.2	-1.9	-26.5	-5.0	x	x	x
O=C(Cn1cnc2c(oc3nc4c(cc32)CCCC4)c1=O)Nc1cccc(Cl)c1	0.2	0.8	-21.4	-4.0	10.5	20.2*	-0.7
COc1ccc(Cl)cc1-c1cc(C(=O)Nc2ccccc2)[nH]n1	-34.7	-1.7	-30.3	-4.4	6.2	x	x
COc1ccc(Nc2nc(N)nc(CSC(=S)N3CCN(c4ccccc4)CC3)n2)cc1	7.3	7.0	-2.5	5.3	x	1.6	x
SMILES	GSIS activator	MLL AF4-AF9 inh	RAD52 inh	DENV2 CPE	RAD54 inh	dFosB act-1	dFosB act-2
CCC1CCCCN1CCCNC(=O)c1ccc(/C=C2/Sc3ccccc3NC2=O)cc1 (stereo not drawn)	-13.8	16.1	22.3	1.9	32.6	37.9*	0.0
O=C(CO/N=C/c1c(Cl)cccc1Cl)NNC(=O)c1cccc(Cl)c1	-11.3	-20.0	-8.0	8.6	x	43.1*	-0.4
C[C@@H]1CCCCO[C@@H](CN(C)S(=O)(=O)c2cccs2)[C@H](C)CN([C@H](C)CO)C(=O)c2cc(N(C)C)ccc2O1	-6.0	x	x	x	x	x	x
O=C(CSc1nc2cc(Cl)c(Cl)cc2[nH]1)c1ccc2c(c1)OCO2	-1.5	-4.4	-17.0	-6.7	9.7	28.1*	3.6
Cc1ccc2nc(-c3cccc(Br)c3)cc(C(=O)NC3=NCCS3)c2c1	22.5	9.5	-6.3	0.8	x	43.9*	-0.8
Cc1cc(C)cc(NC(=O)C(OC(=O)c2ccc(NC(=O)CC#N)cc2)c2ccccc2)c1 (stereo not drawn)	13.0	-10.5	-90.0	-9.8	x	28.4*	3.0
Cc1cc(C(F)(F)F)c(C#N)c(SCC(=O)Nc2nc3cc(Br)ccc3s2)n1	-3.3	-2.0	-153.1	-2.6	x	37.5*	6.6
CC(NC(=O)CN1CCOCC1)c1ccccc1 (stereo not drawn)	3.0	-5.2	0.7	2.9	8.7	10.2	x
Cc1cccc(C(=O)NNC(=O)c2c(O)c3ccccc3n(C)c2=O)c1	-23.9	1.6	-0.6	-7.2	-3.6	-4.3	x
N/C(=N\OC(=O)c1ccccc1Br)c1ccc([N+](=O)[O-])cc1	-0.8	0.8	2.2	-3.9	0.3	5.9	x
Cc1ccc(NC(=O)NNC(=O)COc2ccc([N+](=O)[O-])cc2)cc1C	-8.4	0.3	-17.4	9.1	-5.5	31.9*	-10.5
